Potency and outcome data for eight molecules are collected here from PubChem BioAssay (Tox21).

Where “and” joins values, the source holds several entries; their conditions need not be identical. Equal entries are not always repeated. Records with an inconclusive call do not appear. The source holds several records for some structures; these can differ, active in one and inactive in another. Calls of active or inactive are those of the source. Unless noted, the call rests on the fitted dose curve; in most records, active means well fitted curve in the direction sought with a large enough effect in the repeat runs; inconclusive means weak or mixed curves; inactive means no such curve, though single readings can be large; an effect the other way counts as inactive or inconclusive.

A short description of assay [1]: qHTS assay to identify small molecule antagonists of the estrogen related receptor (ERR) signaling pathway from Tox21 library - cell viability counter screen (AID 1224834). Further: nearly all actives have a fitted effect of over 30% in size. A digest of the protocol: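 Viability readout (CellTiter-Fluor fluorescence, 30 min at 37 C) multiplexed with the ERR assay; cells treated 17.5 h at 37 C with compounds delivered in DMSO.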
For orientation: Quantitative high-throughput screening tests each substance at several concentrations.

Assay [2] concerns the target Luciferin 4-monooxygenase (Photinus pyralis) (UniProt P08659). The assay can be described thus: qHTS assay to identify small molecule inhibitors of firefly luciferase (AID 1224835). Further: nearly all actives have a fitted effect of over 25% in size. Further: potency means the concentration at half of the fitted maximal effect. A digest of the protocol: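 Biochemical qHTS: compounds run as interplate titrations against purified firefly enzyme, with D-luciferin and ATP each at its KM concentration. Light output recorded by CCD imaging.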

Assay [3] can be described thus: qHTS assay to identify small molecule agonists of the constitutive androstane receptor (CAR) signaling pathway - cell viability counter screen (AID 1224836). Further: series mostly up to about 92 µM; nearly all actives have a fitted effect of over 45% in size. A digest of the protocol:
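HepG2 cells stably carrying hCAR and a CYP2B6-2.2kb reporter were plated 4 h, then given compounds at 15 concentrations plus PK11195 (final 0.75 uM). After 23 h at 37 C, viability was read by CellTiter-Fluor fluorescence.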

Assay [4] in a line: qHTS assay to identify small molecule antagonists of the constitutive androstane receptor (CAR) signaling pathway - cell viability counter screen (AID 1224837). Further: series mostly up to about 92 µM; nearly all actives have a fitted effect of over 45% in size. A digest of the protocol:
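Fluorescence from CellTiter-Fluor served as the viability signal. Human hepatoma HepG2 cells stably bearing hCAR and CYP2B6-2.2kb received compound plus CITCO (50 nM final) for 23 hr.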

For assay [5], the target named is Nuclear receptor subfamily 1 group I member 3 (Homo sapiens) (UniProt Q14994). Nature of the assay: qHTS assay to identify small molecule antagonists of the constitutive androstane receptor (CAR) signaling pathway (AID 1224838). Further: nearly all actives have a fitted effect of over 40% in size. A digest of the protocol: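 Quantitative HTS in double-stable HepG2-CYP2B6-hCAR cells. After 4 h plating, cells get compound (15 concentrations) and CITCO at 50 nM final, incubate 24 h at 37 C, then ONE-Glo luminescence is read.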

The target is the same in assay [6]. The assay can be described thus: qHTS assay to identify small molecule agonists of the constitutive androstane receptor (CAR) signaling pathway (AID 1224839). Further: nearly all actives have a fitted effect of over 15% in size. Further: potency means the concentration at half of the fitted maximal effect.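 On activation: HepG2 cells stably carrying human CAR and a CYP2B6 luciferase reporter; series mostly up to about 92 µM.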 A digest of the protocol:
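HepG2 cells stably expressing hCAR and a CYP2B6-2.2kb luciferase reporter were treated with compounds at 15 concentrations plus 0.75 uM PK11195 (final) for 24 h at 37 C; luminescence was read after ONE-Glo addition.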

Assay [7] can be described thus: qHTS assay to identify small molecule antagonists of the estrogen related receptor signaling pathway with the pleiotropic PPARgamma coactivator (PGC) from Tox21 10K library - cell viability counter screen (AID 1224840; active means well fitted cell-killing curve with a large enough effect in the repeat runs, not every such curve was filed as active; further: nearly all actives have a fitted effect of over 40% in size). A digest of the protocol: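 Compounds in DMSO, alongside positive and negative controls, were pinned onto PGC/ERR cells (2,000 per well). Exposure lasted 17.5 hours at 37 C, followed by a 30-minute CellTiter-Fluor incubation and fluorescence reading.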

A short description of assay [8]: qHTS assay to identify small molecule agonists of the hypoxia (HIF-1) signaling pathway - cell viability counter screen (AID 1224844; calls by dose curve; further: nearly all actives have a fitted effect of over 50% in size). A digest of the protocol: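 Luminescent ATP content (CellTiter-Glo, 30 min, room temperature) served as the viability measure in HRE-bla ME-180 cells exposed to compounds for 17 hrs in low-serum medium (0.5% dialyzed FBS).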
Assay [9] can be described thus: qHTS assay to identify small molecule agonists of H2AX (AID 1224845; active means well fitted activation curve with a large enough effect in the signal ratio in the repeat runs, not every such curve was filed as active; the % refers to the signal ratio). A digest of the protocol:
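Wild-type CHO-K1 cells, plated overnight, exposed 3hr at 37C to 15 concentrations (0.76% DMSO final). Lysed, then HTRF anti-pH2AX (S139) cryptate and anti-H2AX-d2 antibodies, 24 hr room temperature; 665/620 nm emission read.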

Assay [10] can be described thus: qHTS assay to identify small molecule agonists of the hypoxia (HIF-1) signaling pathway (AID 1224846; active means well fitted activation curve with a large enough effect in the signal ratio in the repeat runs, not every such curve was filed as active; the % refers to the signal ratio). A digest of the protocol: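 Measured by blue/green FRET after loading CCF4-AM: beta-lactamase expressed from a hypoxia response element in ME-180 cells. Test agents were delivered in DMSO and left 17 hrs; cells had been plated 5 hrs earlier in low-serum (0.5% dialyzed FBS) medium.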

Assay [11] can be described thus: qHTS assay to identify small molecule agonists of H2AX - cell viability counter screen (AID 1224847; calls by dose curve; further: top concentration of the series differs between compounds; nearly all actives have a fitted effect of over 30% in size). A digest of the protocol: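 Wild-type CHO-K1 cells (10% FBS medium) were plated overnight at 37C, exposed to compounds at 15 concentrations for 3 hr at 37C (0.76% DMSO final), and viability was read as CellTiter-Glo luminescence after 30 min at room temperature.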

A short description of assay [12]: qHTS RealTime-Glo MT Cell Viability Assay in HepG2 cells - 24 hour (AID 1224867). Further: nearly all actives have a fitted effect of over 50% in size. A digest of the protocol:
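Viability was tracked continuously by NanoLuc luminescence from prosubstrate reduced by living HepG2 cells, at successive time points over 40 h of compound exposure. Cells with reagent were preincubated 5 h at 37 °C before compound addition.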

Assay [13] can be described thus: qHTS RealTime-Glo MT Cell Viability Assay in HEK293 cells - 32 hour (AID 1224868). Further: top concentration of the series differs between compounds; nearly all actives have a fitted effect of over 50% in size. A digest of the protocol: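 Viability tracked continuously by luminescence as live cells reduce a prosubstrate for NanoLuc; HEK293 cells preincubated 5 h, compound-treated at 37 C, and read at 0, 8, 16, 24, 32 and 40 h.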
The nature of assay [14]: A CellTox Green Cytotoxicity Assay to monitor cytotoxicity in HEK293 cells - 0 hour (AID 1224869). Further: nearly all actives have a fitted effect of over 50% in size. A digest of the protocol:
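Each value comes from one timepoint of a single continuous run in which HEK293 cells with CellTox Green were exposed to compound for up to 40 h at 37 C, dye fluorescence rising with cell death.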

Assay [15] is described as follows: qHTS RealTime-Glo MT Cell Viability Assay in HepG2 cells - 40 hour (AID 1224870). Further: nearly all actives have a fitted effect of over 50% in size. A digest of the protocol: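 HepG2 cells (600/well) mixed with RealTime-Glo MT reagent, settled 5 h at 37 C/5% CO2 before compound addition. Nonlytic NanoLuc luminescence from viable-cell prosubstrate reduction read repeatedly during 40 h treatment at 37 C.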
Assay [16] deals with Thyrotropin receptor (Homo sapiens) (UniProt P16473). Nature of the assay: qHTS assay to identify small molecule agonists of the thyroid stimulating hormone receptor (TSHR) signaling pathway (AID 1224843; calls by dose curve; further: nearly all actives have a fitted effect of over 45% in size; further: potency means the concentration at half of the fitted maximal effect). A digest of the protocol: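 TSHR-HEK293 cells in agonist mode, 30 min room-temperature step, then cAMP measured by competitive HTRF (cAMP-d2 with anti-cAMP cryptate) after 1 h at room temperature. Tested at 15 concentrations in triplicate.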
Thyrotropin receptor (Homo sapiens), sequence (P16473 whole entry, looked up): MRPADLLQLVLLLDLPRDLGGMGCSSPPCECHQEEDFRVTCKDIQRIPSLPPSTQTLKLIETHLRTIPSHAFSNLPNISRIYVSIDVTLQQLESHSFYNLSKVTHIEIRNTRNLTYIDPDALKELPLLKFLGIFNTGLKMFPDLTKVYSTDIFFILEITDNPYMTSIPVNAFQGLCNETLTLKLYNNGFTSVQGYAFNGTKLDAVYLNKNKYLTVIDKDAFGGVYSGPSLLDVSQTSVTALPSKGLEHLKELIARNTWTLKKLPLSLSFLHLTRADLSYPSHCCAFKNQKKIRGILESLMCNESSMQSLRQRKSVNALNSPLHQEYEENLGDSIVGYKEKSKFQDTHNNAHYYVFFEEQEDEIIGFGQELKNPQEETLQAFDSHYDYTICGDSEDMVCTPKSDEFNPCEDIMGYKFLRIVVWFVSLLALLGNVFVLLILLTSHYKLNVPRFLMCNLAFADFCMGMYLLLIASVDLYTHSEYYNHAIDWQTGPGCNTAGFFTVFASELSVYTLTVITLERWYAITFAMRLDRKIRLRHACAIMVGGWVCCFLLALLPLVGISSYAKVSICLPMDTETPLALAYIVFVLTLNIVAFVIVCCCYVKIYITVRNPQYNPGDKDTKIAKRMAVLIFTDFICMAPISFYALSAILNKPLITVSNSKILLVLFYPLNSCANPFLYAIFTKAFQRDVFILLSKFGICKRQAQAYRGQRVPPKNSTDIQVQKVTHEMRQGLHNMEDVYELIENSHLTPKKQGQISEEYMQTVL

Luciferin 4-monooxygenase (Photinus pyralis), sequence (P08659 whole entry, looked up): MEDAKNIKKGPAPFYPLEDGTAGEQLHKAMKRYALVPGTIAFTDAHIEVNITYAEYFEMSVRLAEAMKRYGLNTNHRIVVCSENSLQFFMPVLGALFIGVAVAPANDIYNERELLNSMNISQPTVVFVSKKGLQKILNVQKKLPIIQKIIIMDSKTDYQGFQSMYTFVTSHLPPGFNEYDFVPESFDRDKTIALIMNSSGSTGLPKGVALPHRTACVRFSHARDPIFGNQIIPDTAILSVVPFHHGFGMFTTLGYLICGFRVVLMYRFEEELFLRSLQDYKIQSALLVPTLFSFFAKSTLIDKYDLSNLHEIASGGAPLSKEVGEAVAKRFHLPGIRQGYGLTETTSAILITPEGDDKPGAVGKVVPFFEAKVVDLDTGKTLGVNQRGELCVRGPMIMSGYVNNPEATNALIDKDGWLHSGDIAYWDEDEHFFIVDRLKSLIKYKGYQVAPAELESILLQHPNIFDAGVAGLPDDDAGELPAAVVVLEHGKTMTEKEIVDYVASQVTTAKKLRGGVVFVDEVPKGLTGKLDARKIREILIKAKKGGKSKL
Nuclear receptor subfamily 1 group I member 3 (Homo sapiens), sequence (Q14994 whole entry, looked up): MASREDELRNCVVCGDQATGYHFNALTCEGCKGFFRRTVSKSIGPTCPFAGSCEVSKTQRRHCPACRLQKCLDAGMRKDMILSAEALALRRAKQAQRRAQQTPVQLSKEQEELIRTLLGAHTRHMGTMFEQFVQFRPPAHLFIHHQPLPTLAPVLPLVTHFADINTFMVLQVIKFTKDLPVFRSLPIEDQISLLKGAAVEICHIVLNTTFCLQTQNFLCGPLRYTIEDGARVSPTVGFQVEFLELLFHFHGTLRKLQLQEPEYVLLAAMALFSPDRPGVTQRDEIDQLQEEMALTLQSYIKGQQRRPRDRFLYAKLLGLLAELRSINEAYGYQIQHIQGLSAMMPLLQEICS

With `NC(=O)N1c2ccccc2C=Cc2ccccc21`, the Potency entry in assay [1], in assay [2], in [3], in assay [4], in assay [5] and in [6] was “inactive” throughout. Further, the Potency result in assay [7], in [8], in assay [9], in [11], in assay [13] and in assay [14] was “inactive” in each case. The call in assay [10], in assay [12] and in assay [15] was inactive.

Turning to `NC(=O)OCC(COC(N)=O)c1ccccc1`, the Potency entry in assay [1], in [2], in assay [3], in [4], in [5] and in assay [6] was “inactive” in each case. Moreover, the Potency result in [7], in [16], in assay [8], in [9], in assay [11] and in [13] was “inactive” each time. The Potency entry in [14] is “inactive”. The result in assay [12] and in assay [15] was inactive.

`C[C@]12C[C@H](O)[C@H]3[C@@H](CCC4=CC(=O)CC[C@@]43C)[C@@H]1CC[C@@H]2C(=O)CO`: the Potency entry in assay [1], in assay [2], in [3], in assay [4], in assay [5] and in assay [6] was “inactive” throughout. Moreover, the Potency entry in [7], in [8], in assay [9], in [11], in [13] and in [14] was “inactive” in each case. Further, in [16], the Potency was 12.2 µM (active) and inactive. Besides, the molecule was called inactive in assay [10], in assay [12] and in assay [15].

Take `N[C@@H](Cc1c[nH]c2ccc(O)cc12)C(=O)O`: the Potency result in assay [1], in assay [3], in assay [4], in assay [5], in assay [6] and in [7] was “inactive” throughout. The Potency entry in assay [16], in assay [8], in [9], in assay [11], in assay [13] and in assay [14] was “inactive” each time. The Potency in assay [2] is 34.6 µM (active) and inactive. In addition, the outcome in assay [10], in [12] and in assay [15] was inactive.

Regarding `Cc1c(N(C)C)c(=O)n(-c2ccccc2)n1C`, the Potency result in assay [1], in assay [2], in assay [3], in assay [4], in assay [5] and in assay [6] was “inactive” throughout. Also, the Potency result in assay [7], in assay [16], in assay [8], in [9], in [11] and in assay [13] was “inactive” throughout. In assay [14], the Potency result was “inactive”. Besides, the result in [12] and in [15] was inactive.

In the case of `COc1cc(O)c(C(=O)c2ccccc2)cc1S(=O)(=O)O`, the Potency result in assay [1], in assay [2], in [3], in assay [4], in assay [5] and in assay [6] was “inactive” throughout. For the same molecule, the Potency result in assay [7], in [16], in assay [8], in assay [9], in assay [11] and in [13] was “inactive” throughout. Moreover, the Potency result in assay [14] is “inactive”. Moreover, the molecule was classed as inactive in assay [10], in assay [12] and in [15].

Take `c1ccc2[nH]c(-c3cscn3)nc2c1`: the Potency result in assay [1], in assay [3], in assay [4], in [5], in assay [7] and in [16] was “inactive” in each case. Besides, the Potency result in assay [8], in [9], in assay [11], in assay [13] and in assay [14] was “inactive” each time. For the same molecule, the Potency in assay [2] is 28.4 µM (active) and 35.6 µM (active) and 17.4 µM (active); in [6], 13.8 µM (active) and 6.11 µM (active) and 7.5 µM (active). For the same molecule, the result in assay [10], in assay [12] and in [15] was inactive.

Turning to `COc1ccccc1NC(=O)CC(C)=O`, the Potency entry in assay [1], in [2], in assay [3], in assay [4], in assay [5] and in [6] was “inactive” each time. The Potency entry in assay [7], in assay [16], in assay [8], in assay [9], in assay [11] and in [13] was “inactive” each time. For the same molecule, in assay [14], the Potency entry was “inactive”. In addition, the outcome in assay [10], in [12] and in [15] was inactive.
